PubChem BioAssay AID686979 (National Center for Advancing Translational Sciences (NCATS), 2013)
The campaign covered roughly 420,000 compounds. About 50,000 (12%) were called active. Not shown: some 26% with an inconclusive outcome. What follows is part of a selection rich in actives, with near analogues and random picks from the rest. A number with no mark means an inactive call. Calls come from the whole dose curve; as a rule, active = well fitted inhibition curve with a large enough effect; inconclusive = small, poorly fitted or top-dose-only effect; inactive = flat fitted curve, though single readings scatter.

experiment: qHTS for Inhibitors of human tyrosyl-DNA phosphodiesterase 1 (TDP1): qHTS in cells in presence of CPT; details: chicken DT40 Tdp1-/-;hTDP1 cells + 20 nM CPT, ATP luminescence, 48 h; series mostly up to 46.2 µM; activity change, negative = growth inhibition: at the top concentration; note: nearly all actives have a fitted effect of over 55% in size
Summary of the method: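 Chicken DT40 Tdp1-/- cells stably complemented with human TDP1 were seeded at 400 cells/well in medium containing 20 nM camptothecin, exposed to pin-transferred compounds, and grown at 37 °C for at least 48 hr. Viability was read as ATP luminescence.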
% is set by controls: 0 for no effect and ±100 for the full control effect; potency is the fitted concentration of half-maximal effect.

| SMILES | activity change, negative = growth inhibition | Potency |
| --- | --- | --- |
| Cc1ccc(C(=O)O)cc1NC(=O)c1ccc(Cn2nc(C)c(Cl)c2C)o1 | 7.71% |  |
| O=C(c1c(F)cccc1Cl)N1CCN(c2ccccn2)CC1 | -13% |  |
| COc1cc(C(CC(=O)NCCC(C)C)N2Cc3ccccc3C2=O)cc(OC)c1OC (configuration not stated) | -7.29% |  |
| CN(CCOc1ccccc1)C(=O)c1cc(COc2c(F)cccc2F)on1 | -21% |  |
| O=C(Nc1cccc2ccccc12)NC1CC1 | 3.33% |  |
| Cc1ccc2oc(=O)c3cnn(CC(=O)N4CCN(c5ccccn5)CC4)c3c2c1 | -12.3% |  |
| CC(C)(C)Cc1nnc(NC(=O)c2cc(-c3ccccc3)nc3ccccc23)s1 | 1.81% |  |
| CS(=O)(=O)C1=NN2C(=N)/C(=C\c3ccc(OCCOc4ccccc4)cc3)C(=O)N=C2S1 | 16% |  |
| Cn1nc(C(=O)OCC(=O)N(Cc2ccccc2)C(C)(C)C)c2ccccc2c1=O | -21.9% |  |
| CC(C)COc1ccc(C(=O)OCC(=O)NCCC2=CCCCC2)cc1 | -14.1% |  |
| Oc1ccc(/C=N/Nc2nc(-c3ccccc3F)nc3ccccc23)c(O)c1 |  | 5.8 µM (active) |
| CCC(C)N(C(=O)Cn1nc(C)c([N+](=O)[O-])c1C)C1CCS(=O)(=O)C1 (configuration not stated) | 4.68% |  |
| CSc1ncc(Cl)c(C(=O)Nc2cc(C)ccc2C)n1 | -2.22% |  |
| COc1cccc2c(N/N=C/c3ccco3)cc(C)nc12 | -2.9% |  |
| CSc1ccccc1C(=O)NCc1ccccc1 | 1% |  |
| CCOc1cc(CNCCN(C)C)c(Cl)cc1OCC(=O)NCCc1ccccc1 | -11.9% |  |
| COc1ccccc1N(CC(=O)Nc1ccc(C(F)(F)F)cc1)S(C)(=O)=O | 11.3% |  |
| Cc1ccc2c(c1)nnc1nnc(SCC(=O)O)n12 | -2.45% |  |
| Cc1ccc(Cn2c(SCC(=O)N/N=C/c3ccccc3OCC(=O)O)nc3ccccc32)cc1 | -7.54% |  |
| COc1cc(CN2CCC(C(N)=O)CC2)ccc1OCc1ccccc1 | -6.41% |  |
| Cc1cccc(NC(=O)Cn2c(=O)n(CCC(C)C)c(=O)c3cccnc32)c1 | -24.7% |  |
| CC(=NNC(N)=O)C1CC2CCC1CC2 (configuration not stated) | 1.34% |  |
| CC1CCCN(Cc2c(O)ccc3c(=O)c(Oc4ccc(C(C)(C)C)cc4)c(C(F)(F)F)oc23)C1 (configuration not stated) | -18.6% |  |
| COCCCNCC(=O)Nc1sc(C)c(C)c1C(=O)OC | -13.3% |  |
| CSC1=NN(c2ccccc2)CN(c2ccccc2)N1C | 7.18% |  |
| S=C(NNC(=S)NC1CC2CCC1C2)NC1CC2C=CC1C2 (configuration not stated) | -28.8% |  |

| SMILES | activity change, negative = growth inhibition | Potency |
| --- | --- | --- |
| CCOC(=O)C(=CNNc1ccsc1C(=O)OC)C(=O)OCC |  | 18.4 µM (active) |
| COC(=O)c1sc(N)c(C(=O)OC)c1COC(=O)CNS(=O)(=O)c1ccc(C)cc1 |  | inactive |
| COCCCn1c(C(=O)NC2CCCCC2)cc2c(=O)n3cccc(C)c3nc21 |  | 18.4 µM (active) |
| Cc1ccc(CCC(=O)Nc2ncc(Cc3cc(Cl)ccc3Cl)s2)o1 |  | 0.731 µM (active) |
| COc1ccc(C(C#N)=C2C=CC(=NO)c3ccccc32)cc1 |  | 1.3 µM (active) |
| CCCCC(=O)NCc1ccc(F)cc1 | 7.38% |  |
| COc1cc([N+](=O)[O-])ccc1NC(=S)N1CCN(c2ccccn2)CC1 | -24.2% |  |
| C[C@@H]1CN([C@H](C)CO)C(=O)c2cc(Br)cnc2O[C@@H]1CN(C)Cc1cncnc1 | -9.96% |  |
| CN1CCN(/N=C/c2ccc(C#N)cc2)CC1 | 0.988% |  |
| CC(=O)N1c2ccc(S(=O)(=O)N3CCCC(C(=O)Nc4cccc(F)c4)C3)cc2CC1C (configuration not stated) |  | 11.6 µM (active) |
| N=C1C(c2nc3ccccc3s2)=C(O)CN1NC(=O)c1ccc([N+](=O)[O-])cc1 |  | 20.6 µM (active) |
| CC(C)[C@H](NC(=O)N1CCn2c1nc1ccccc12)C(=O)NC1CC1 | 3.89% |  |
| COc1cccc(C(=O)n2ccc(-c3cccs3)n2)c1 | 5.04% |  |
| CCc1nc2sc3c(Cl)ncnc3c2c2c1CCCC2 | 9.75% |  |
| CCNS(=O)(=O)c1cc(-c2nnc(Nc3cccc(C(F)(F)F)c3)c3ccccc23)ccc1C |  | 5.8 µM (active) |
| CCOC(=O)c1ccccc1NC(=O)c1sc2nc(-c3ccc(F)cc3)cn2c1C | 20% |  |
| CCOc1cccc(NC(=O)c2ccc(F)c(S(=O)(=O)N(CC)c3cccc(C)c3)c2)c1 |  | 18.4 µM (active) |
| COc1ccc(C(=O)CSc2nnc(NC(=O)C3CC(=O)N(c4cccc(OC)c4)C3)s2)cc1 (configuration not stated) | -23.9% |  |
| O=C(CCN1C(=O)[C@@H]2Cc3ccccc3CN2C1=O)NCCc1ccccc1 | -0.504% |  |
| COc1ccc(C(=O)Nc2ccc(CN3CCOCC3)cc2)cc1 | -20.4% |  |
| COCCNc1ncnc2ccc(-c3cccnc3)cc12 |  | 14.6 µM (active) |
| COc1ccc(F)cc1C(=O)COC(=O)c1n[nH]c(=O)c2ccccc12 | -1.47% |  |
| N=c1n(Cc2ccc(Cl)cc2)c2ccccc2n1CC(O)c1ccco1 (configuration not stated) |  | 7.31 µM (active) |
| C=CCN(c1ccc(Cl)cc1)S(=O)(=O)c1cccc(C(=O)OCC(=O)N(C)C)c1 | -1.6% |  |
| Cc1c(CC(=O)NCCCCCC(=O)O)c(=O)oc2cc3occ(-c4ccccc4)c3cc12 | 11.6% |  |
| CCCCC(=O)Nc1c2c(nn1-c1ccc([N+](=O)[O-])cc1)CS(=O)(=O)C2 | 1.47% |  |
